Where “and” joins values, the source holds several entries; their conditions need not be identical. Identical values can stand only once. Out of some 5,500 compounds screened, about 2,000 (36%) were called active. Roughly 18% stayed inconclusive and do not appear here. Cut-off read from the data, not from the text of the source: active = normalized growth mostly below about 0.91 (no sharp cut-off); inconclusive = no clear call, values can overlap the other calls; inactive = mostly above about 0.92. The list shows a part of the results.
Assay: chemical genetic growth profiling, strain panel (AID 1159580);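 note: tested at 20 µM; growth read once vehicle control cultures reached saturation at 30 °C; 1 = growth at the plate median or of vehicle wells; lower values mean less growth of the strain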
Conditions: S. cerevisiae deletion strains, growth OD

Measured: normalized growth

CC(=O)C1CC[C@H]2C3CC[C@H]4C[C@H](O)CC[C@]4(C)C3CC[C@]12C (some centres undefined)
inactive: locus YAL013W, strain DEP1, stronger effect = lower value 1 | locus YAL021C, strain ccr4, stronger effect = lower value 0.936 | locus YAL030W, strain snc1, stronger effect = lower value 0.999 | locus YBL061C, strain skt5, stronger effect = lower value 1.02 | locus YBR009C, strain hhf1, stronger effect = lower value 1.02 | locus YBR021W, strain FUR4, stronger effect = lower value 0.977 | locus YBR023C, strain chs3, stronger effect = lower value 0.998 | locus YBR171W, strain sec66, stronger effect = lower value 0.998 | locus YBR229C, strain ROT2, stronger effect = lower value 0.995 | locus YBR231C, strain swc5, stronger effect = lower value 1.01 | locus YBR279W, strain paf1, stronger effect = lower value 0.987 | locus YCL011C, strain gbp2, stronger effect = lower value 0.995 | locus YCL016C, strain dcc1, stronger effect = lower value 0.964 | locus YCL029C, strain bik1, stronger effect = lower value 0.998 | locus YCL069W, strain vba3, stronger effect = lower value 1 | locus YCR088W, strain abp1, stronger effect = lower value 1 | locus YDL005C, strain med2, stronger effect = lower value 0.997 | locus YDL035C, strain GPR1, stronger effect = lower value 0.999 | locus YDL040C, strain nat1, stronger effect = lower value 1.01 | locus YDL074C, strain BRE1, stronger effect = lower value 1.01 | locus YDL101C, strain DUN1, stronger effect = lower value 0.982 | locus YDL134C, strain PPH21, stronger effect = lower value 0.975 | locus YDL185W, strain tfp1, stronger effect = lower value 0.989 | locus YDL192W, strain arf1, stronger effect = lower value 1 | locus YDR001C, strain nth1, stronger effect = lower value 1.01 | locus YDR069C, strain doa4, stronger effect = lower value 1 | locus YDR101C, strain arx1, stronger effect = lower value 1.01 | locus YDR159W, strain sac3, stronger effect = lower value 1.03 | locus YDR162C, strain NBP2, stronger effect = lower value 0.993 | locus YDR195W, strain ref2 1.02 | locus YDR297W, strain sur2, stronger effect = lower value 1.02 | locus YDR318W, strain mcm21, stronger effect = lower value 0.995 | locus YDR334W, strain swr1, stronger effect = lower value 1.01 | locus YDR335W, strain msn5, stronger effect = lower value 0.984 | locus YDR388W, stronger effect = lower value 0.994 | locus YDR392W, strain spt3, stronger effect = lower value 0.837 | locus YDR502C, strain sam2, stronger effect = lower value 0.971 | locus YEL003W, strain gim4, stronger effect = lower value 1 | locus YEL037C, strain rad23, stronger effect = lower value 0.994 | locus YEL061C, strain CIN8 (second series), stronger effect = lower value 1 | locus YEL061C, strain CIN8, stronger effect = lower value 1.01 | locus YER015W, strain faa2, stronger effect = lower value 1 | locus YER016W, strain bim1, stronger effect = lower value 0.998 | locus YER110C, stronger effect = lower value 0.981 | locus YER111C, strain swi4, stronger effect = lower value 0.994 | locus YER155C, strain BEM2 (second series), stronger effect = lower value 1.02 | locus YER155C, strain BEM2, stronger effect = lower value 0.992 | locus YER167W, strain BCK2, stronger effect = lower value 0.993 | locus YFR010W, strain ubp6, stronger effect = lower value 0.999 | locus YGL078C, strain dbp3, stronger effect = lower value 0.963 | locus YGL086W, strain mad1, stronger effect = lower value 0.971 | locus YGL167C, strain pmr1, stronger effect = lower value 1.01 | locus YGL173C, strain kem1, stronger effect = lower value 0.99 | locus YGL227W, strain vid30, stronger effect = lower value 1.01 | locus YGL240W, strain doc1, stronger effect = lower value 1.01 | locus YGL248W, strain PDE1, stronger effect = lower value 0.987 | locus YGL253W, strain hxk2, stronger effect = lower value 0.983 | locus YGR078C, strain PAC10, stronger effect = lower value 0.969 | locus YGR135W, strain pre9, stronger effect = lower value 0.932 | locus YGR229C, strain SMI1, stronger effect = lower value 1.05 | locus YGR252W, strain gcn5, stronger effect = lower value 0.928 | locus YHR013C, strain ard1, stronger effect = lower value 0.996 | locus YHR027C, strain rpn1, stronger effect = lower value 0.999 | locus YHR030C, strain SLT2, stronger effect = lower value 0.992 and 0.994 | locus YHR079C, strain IRE1 (second series), stronger effect = lower value 1 | locus YHR079C, strain IRE1, stronger effect = lower value 1 | locus YHR094C, strain hxt1, stronger effect = lower value 0.992 | locus YHR129C, strain ARP1, stronger effect = lower value 1 | locus YHR142W, strain chs7, stronger effect = lower value 0.957 | locus YHR200W, strain rpn10, stronger effect = lower value 0.984 | locus YIL066C, strain RNR3, stronger effect = lower value 1.01 | locus YIL073C, strain SPO22, stronger effect = lower value 0.962 | locus YIL125W, strain kgd1, stronger effect = lower value 1 | locus YIR030C, strain dcg1, stronger effect = lower value 0.998 | locus YJL092W, strain hpr5, stronger effect = lower value 1 | locus YJL095W, strain BCK1 (second series), stronger effect = lower value 1.01 | locus YJL095W, strain BCK1, stronger effect = lower value 0.936 and 0.99 | locus YJL115W, strain asf1, stronger effect = lower value 1 | locus YJL129C, strain trk1, stronger effect = lower value 1.01 | locus YJL134W, strain LCB3, stronger effect = lower value 1 | locus YJL154C, strain vps35, stronger effect = lower value 1.01 | locus YJL164C, strain tpk1, stronger effect = lower value 0.999 | locus YJL166W, strain qcr8, stronger effect = lower value 1.01 | locus YJL168C, strain set2, stronger effect = lower value 1 | locus YJL187C, strain SWE1 (second series), stronger effect = lower value 0.962 | locus YJL187C, strain SWE1, stronger effect = lower value 1.01 | locus YJR043C, strain POL32, stronger effect = lower value 1.05 | locus YJR066W, strain TOR1, stronger effect = lower value 0.924 | locus YKL009W, strain mrt4, stronger effect = lower value 0.978 | locus YKL068W, stronger effect = lower value 0.993 | locus YKL085W, strain MDH1 (second series), stronger effect = lower value 1.01 | locus YKL085W, strain MDH1, stronger effect = lower value 1.01 | locus YKL160W, strain elf1, stronger effect = lower value 0.976 | locus YKL190W, strain CNB1, stronger effect = lower value 1.01 | locus YKR001C, strain vps1, stronger effect = lower value 1.02 | locus YKR026C, strain gcn3, stronger effect = lower value 1 | locus YKR091W, strain srl3, stronger effect = lower value 1.01 | locus YLL001W, strain dnm1, stronger effect = lower value 1 | locus YLL026W, stronger effect = lower value 1.02 | locus YLL041C, strain sdh2, stronger effect = lower value 0.997 | locus YLR027C, strain aat2, stronger effect = lower value 0.983 | locus YLR039C, strain RIC1, stronger effect = lower value 0.797 | locus YLR058C, strain SHM2, stronger effect = lower value 0.991 | locus YLR102C, strain apc9, stronger effect = lower value 1 | locus YLR113W, strain HOG1, stronger effect = lower value 1.01 | locus YLR221C, strain rsa3, stronger effect = lower value 1.03 | locus YLR258W, strain gsy2, stronger effect = lower value 0.964 | locus YLR268W, strain sec22, stronger effect = lower value 0.977 | locus YLR320W, strain mms22, stronger effect = lower value 0.98 | locus YLR330W, strain CHS5, stronger effect = lower value 1 | locus YLR342W, strain FKS1 (second series), stronger effect = lower value 0.997 | locus YLR342W, strain FKS1, stronger effect = lower value 1.01 | locus YLR357W, strain rsc2, stronger effect = lower value 0.994 | locus YLR370C, strain arc18, stronger effect = lower value 0.999 | locus YLR371W, strain rom2, stronger effect = lower value 1 | locus YLR384C, strain iki3, stronger effect = lower value 0.977 | locus YLR418C, strain cdc73, stronger effect = lower value 0.993 | locus YML016C, strain PPZ1, stronger effect = lower value 0.994 | locus YML032C, strain rad52, stronger effect = lower value 0.969 | locus YML120C, strain ndi1, stronger effect = lower value 1.02 | locus YML124C, strain tub3, stronger effect = lower value 0.996 | locus YMR058W, strain fet3, stronger effect = lower value 1.01 | locus YMR078C, strain ctf18, stronger effect = lower value 0.988 | locus YMR125W, strain sto1, stronger effect = lower value 0.998 | locus YMR129W, stronger effect = lower value 1 | locus YMR205C, strain PFK2, stronger effect = lower value 1 | locus YMR223W, strain ubp8, stronger effect = lower value 0.977 | locus YMR231W, strain pep5, stronger effect = lower value 1.01 | locus YMR307W, strain GAS1, stronger effect = lower value 1.11 | locus YNL067W, strain RPL9B, stronger effect = lower value 0.967 | locus YNL071W, strain lat1, stronger effect = lower value 0.995 | locus YNL128W, strain TEP1, stronger effect = lower value 0.993 | locus YNL153C, strain GIM3, stronger effect = lower value 0.985 | locus YNL183C, strain NPR1, stronger effect = lower value 0.959 | locus YNL209W, strain ssb2, stronger effect = lower value 0.987 | locus YNL233W, strain BNI4, stronger effect = lower value 0.992 | locus YNL248C, strain rpa49, stronger effect = lower value 0.939 | locus YNL250W, strain rad50, stronger effect = lower value 0.946 | locus YNL271C, strain bni1, stronger effect = lower value 0.986 | locus YNL298W, strain CLA4, stronger effect = lower value 0.993 | locus YNL307C, strain MCK1, stronger effect = lower value 1.01 | locus YNL322C, strain KRE1 (second series), stronger effect = lower value 1.01 | locus YNR049C, strain mso1, stronger effect = lower value 1.01 | locus YNR052C, strain pop2, stronger effect = lower value 0.943 | locus YOL012C, strain htz1 0.983 | locus YOL147C, strain pex11, stronger effect = lower value 0.994 | locus YOR001W, strain rrp6, stronger effect = lower value 0.994 | locus YOR061W, strain CKA2, stronger effect = lower value 1.01 | locus YOR069W, strain VPS5, stronger effect = lower value 0.988 | locus YOR070C, strain gyp1, stronger effect = lower value 0.991 | locus YOR080W, strain dia2, stronger effect = lower value 1.01 | locus YOR083W, strain WHI5, stronger effect = lower value 0.984 | locus YOR106W, strain vam3, stronger effect = lower value 0.995 | locus YOR136W, strain idh2, stronger effect = lower value 0.992 | locus YOR144C, strain elg1, stronger effect = lower value 0.998 | locus YOR184W, strain ser1, stronger effect = lower value 0.981 | locus YOR231W, strain MKK1, stronger effect = lower value 0.996 | locus YOR265W, strain rbl2, stronger effect = lower value 0.993 | locus YOR270C, strain vph1, stronger effect = lower value 0.949 | locus YOR290C, strain snf2, stronger effect = lower value 0.951 | locus YOR316C, strain cot1, stronger effect = lower value 1 | locus YPL051W, strain arl3, stronger effect = lower value 0.986 | locus YPL078C, strain atp4, stronger effect = lower value 0.976 | locus YPL106C, strain sse1, stronger effect = lower value 1.04 | locus YPL240C, strain hsp82, stronger effect = lower value 1.02 | locus YPL256C, strain CLN2, stronger effect = lower value 1.01 | locus YPR119W, strain clb2, stronger effect = lower value 0.997 | locus YPR141C, strain kar3, stronger effect = lower value 0.99 | locus YPR163C, strain tif3, stronger effect = lower value 0.99 | locus YPR167C, strain met16, stronger effect = lower value 0.995 | strain wtn01, stronger effect = lower value 0.987
active: locus YAL026C, strain drs2, stronger effect = lower value 0.849 | locus YDR137W, strain rgp1, stronger effect = lower value 0.763 | locus YLR262C, strain YPT6 (second series), stronger effect = lower value 0.778
